Reference: PubChem BioAssay AID1159580 (chemical genetic matrix, 2015)
Screen size: about 5,500 compounds; about 2,000 (36%) were called active. Not shown: some 18% with an inconclusive outcome. No stated cut-off is given here; in the data, active means normalized growth mostly below about 0.91 (no sharp cut-off); inconclusive means no clear call, values can overlap the other calls; inactive means mostly above about 0.92. This is one part of the list.

Test: chemical genetic growth profiling, strain panel (AID 1159580);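 further: tested at 20 µM; growth read once vehicle control cultures reached saturation at 30 °C; 1 = growth at the plate median or of vehicle wells; lower values mean less growth of the strain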
Details: S. cerevisiae deletion strains, growth OD

Measured: normalized growth

CC1=C(C/C=C(\C)CCC[C@H](C)CCC[C@H](C)CCCC(C)C)C(=O)c2ccccc2C1=O
inactive: locus YAL021C, strain ccr4, active compounds read low 0.99 | locus YAL026C, strain drs2, active compounds read low 0.99 | locus YAL030W, strain snc1, active compounds read low 0.995 | locus YBL061C, strain skt5, active compounds read low 0.997 | locus YBR009C, strain hhf1, active compounds read low 0.977 | locus YBR023C, strain chs3, active compounds read low 0.996 | locus YBR171W, strain sec66, active compounds read low 0.993 | locus YBR231C, strain swc5, active compounds read low 0.989 | locus YBR279W, strain paf1, active compounds read low 0.994 | locus YCL011C, strain gbp2, active compounds read low 0.977 | locus YCL016C, strain dcc1, active compounds read low 0.985 | locus YCL061C, strain MRC1, active compounds read low 0.987 | locus YCL069W, strain vba3, active compounds read low 0.979 | locus YCR088W, strain abp1, active compounds read low 1 | locus YDL005C, strain med2, active compounds read low 0.965 | locus YDL040C, strain nat1, active compounds read low 1 | locus YDR001C, strain nth1, active compounds read low 0.993 | locus YDR069C, strain doa4, active compounds read low 0.975 | locus YDR159W, strain sac3, active compounds read low 0.981 | locus YDR195W, strain ref2 0.963 | locus YDR297W, strain sur2, active compounds read low 0.993 | locus YDR334W, strain swr1, active compounds read low 0.955 | locus YDR335W, strain msn5, active compounds read low 0.99 | locus YDR392W, strain spt3, active compounds read low 0.962 | locus YEL003W, strain gim4, active compounds read low 0.977 | locus YEL037C, strain rad23, active compounds read low 0.994 | locus YEL061C, strain CIN8 (second series), active compounds read low 0.992 | locus YER015W, strain faa2, active compounds read low 0.991 | locus YER016W, strain bim1, active compounds read low 0.982 | locus YER111C, strain swi4, active compounds read low 1 | locus YER155C, strain BEM2 (second series), active compounds read low 0.993 | locus YFR010W, strain ubp6, active compounds read low 0.974 | locus YGL167C, strain pmr1, active compounds read low 0.989 | locus YGL173C, strain kem1, active compounds read low 0.99 | locus YGL227W, strain vid30, active compounds read low 0.997 | locus YGL240W, strain doc1, active compounds read low 0.956 | locus YGL253W, strain hxk2, active compounds read low 1 | locus YHR013C, strain ard1, active compounds read low 0.975 | locus YHR027C, strain rpn1, active compounds read low 0.984 | locus YHR030C, strain SLT2, active compounds read low 0.986 | locus YHR079C, strain IRE1, active compounds read low 0.992 | locus YHR142W, strain chs7, active compounds read low 1 | locus YJL092W, strain hpr5, active compounds read low 0.982 | locus YJL095W, strain BCK1 (second series), active compounds read low 0.995 | locus YJL095W, strain BCK1, active compounds read low 0.998 | locus YJL115W, strain asf1, active compounds read low 0.968 | locus YJL129C, strain trk1, active compounds read low 0.984 | locus YJL154C, strain vps35, active compounds read low 0.984 | locus YJL164C, strain tpk1, active compounds read low 0.974 | locus YJL166W, strain qcr8, active compounds read low 1 | locus YJL187C, strain SWE1, active compounds read low 0.979 | locus YJR066W, strain TOR1, active compounds read low 0.943 | locus YKL160W, strain elf1, active compounds read low 0.998 | locus YKR026C, strain gcn3, active compounds read low 0.996 | locus YKR091W, strain srl3, active compounds read low 0.985 | locus YLL001W, strain dnm1, active compounds read low 0.992 | locus YLL026W, active compounds read low 0.996 | locus YLL041C, strain sdh2, active compounds read low 0.99 | locus YLR027C, strain aat2, active compounds read low 0.992 | locus YLR113W, strain HOG1, active compounds read low 0.953 | locus YLR221C, strain rsa3, active compounds read low 0.981 | locus YLR258W, strain gsy2, active compounds read low 0.983 | locus YLR262C, strain YPT6 (second series), active compounds read low 0.899 | locus YLR320W, strain mms22, active compounds read low 0.992 | locus YLR342W, strain FKS1, active compounds read low 0.999 | locus YLR357W, strain rsc2, active compounds read low 1 | locus YLR370C, strain arc18, active compounds read low 0.99 | locus YLR384C, strain iki3, active compounds read low 0.988 | locus YML120C, strain ndi1, active compounds read low 0.998 | locus YMR058W, strain fet3, active compounds read low 0.973 | locus YMR125W, strain sto1, active compounds read low 0.978 | locus YMR129W, active compounds read low 0.985 | locus YMR205C, strain PFK2, active compounds read low 0.981 | locus YMR231W, strain pep5, active compounds read low 0.99 | locus YNL071W, strain lat1, active compounds read low 0.972 | locus YNL183C, strain NPR1, active compounds read low 0.947 | locus YNL209W, strain ssb2, active compounds read low 0.983 | locus YNL248C, strain rpa49, active compounds read low 0.977 | locus YNL322C, strain KRE1 (second series), active compounds read low 0.998 | locus YNR049C, strain mso1, active compounds read low 1 | locus YOR001W, strain rrp6, active compounds read low 1 | locus YOR070C, strain gyp1, active compounds read low 0.988 | locus YOR080W, strain dia2, active compounds read low 0.986 | locus YOR083W, strain WHI5, active compounds read low 0.992 | locus YOR106W, strain vam3, active compounds read low 0.964 | locus YOR231W, strain MKK1, active compounds read low 0.979 | locus YOR265W, strain rbl2, active compounds read low 0.985 | locus YOR270C, strain vph1, active compounds read low 0.871 | locus YOR290C, strain snf2, active compounds read low 0.987 | locus YPL051W, strain arl3, active compounds read low 0.988 | locus YPL078C, strain atp4, active compounds read low 0.996 | locus YPL106C, strain sse1, active compounds read low 0.871 | locus YPL240C, strain hsp82, active compounds read low 0.97 | locus YPL256C, strain CLN2, active compounds read low 0.944
active: locus YDR137W, strain rgp1, active compounds read low 0.772
